Results taken from PubChem BioAssay (NCI).
Compounds without any hit were thinned out: in the full panel of roughly 79,000, 15% have a hit. The source made the active and inactive calls. No stated cut-off is given here; in the data, active means growth inhibition above about 70%; inactive means the rest.

Columns and labels:
[1] = NCI Yeast Anticancer Drug Screen. Data for the rad52 strain (AID 147);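 further: 0% = growth of vehicle-treated control cultures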; conditions: S. cerevisiae rad52 mutant growth inhibition, active compounds read high
In short: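 Yeast strain carrying a DNA damage repair alteration was exposed to test compounds. Growth inhibition was measured relative to vehicle-treated controls.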

[2] = NCI Yeast Anticancer Drug Screen. Data for the wt1 strain (AID 149);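 further: 0% = growth of vehicle-treated wt1 cultures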; conditions: S. cerevisiae wt1 strain (SPY 50644) growth inhibition, active compounds read high
In short: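 Readout: yeast growth inhibition, normalised to vehicle controls, in the wt1 strain exposed to test compounds.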

[3] = NCI Yeast Anticancer Drug Screen. Data for the rad50EPP+ strain (AID 151);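 further: 0% = growth of vehicle-treated control cultures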; conditions: S. cerevisiae rad50 mutant strain, active compounds read high
In short: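 Yeast strain carrying rad50 alteration (rad50EPP+) exposed to compounds; growth inhibition measured relative to vehicle-treated controls.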

[4] = NCI Yeast Anticancer Drug Screen. Data for the mgt1 strain (AID 153); conditions: S. cerevisiae mgt1 mutant growth inhibition, active compounds read high
In short: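 Yeast mgt1 strain (DNA repair/cell-cycle alteration panel) exposed to compounds; growth inhibition measured relative to vehicle-treated controls.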

[5] = NCI Yeast Anticancer Drug Screen. Data for the rad50 strain (AID 155);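 further: 0% = growth of vehicle-only cultures of the same strain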; conditions: S. cerevisiae rad50 strain growth inhibition, active compounds read high
In short: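 Compounds were tested on a yeast strain with an engineered DNA damage repair alteration; the reported value is growth inhibition normalised to vehicle treatment.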

[6] = NCI Yeast Anticancer Drug Screen. Data for the mec2-1 strain (AID 157); conditions: S. cerevisiae mec2-1 strain, active compounds read high
In short: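 mec2-1 yeast strain, carrying an alteration in DNA damage repair or cell cycle control, was exposed to compounds; growth inhibition was measured relative to vehicle-treated controls.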

[7] = NCI Yeast Anticancer Drug Screen. Data for the rad14 strain (AID 159);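 further: 0% = growth of vehicle-treated control cultures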; conditions: S. cerevisiae rad14 strain growth inhibition, active compounds read high
In short: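 Compound-treated yeast with a defined DNA-repair lesion; growth inhibition normalised to vehicle-treated cultures.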

[8] = NCI Yeast Anticancer Drug Screen. Data for the sgs1 mgt1 strain (AID 161);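 further: 0% = growth of cultures given vehicle only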; conditions: S. cerevisiae sgs1 mgt1 strain, active compounds read high
In short: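 This yeast growth screen uses a strain with defined DNA-repair lesions; compound-treated growth is compared with vehicle-treated growth.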

[9] = NCI Yeast Anticancer Drug Screen. Data for the CLN2oe strain (AID 163);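 further: 0% = growth of vehicle-only control cultures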; conditions: S. cerevisiae CLN2oe strain, active compounds read high
In short: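 Yeast cells carrying a defined cell-cycle control alteration were exposed to test compounds. Growth inhibition was scored against vehicle-treated control cultures.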

[10] = NCI Yeast Anticancer Drug Screen. Data for the cln2 rad14 strain (AID 165);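 further: 0% = growth equal to vehicle treated cultures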; conditions: S. cerevisiae cln2 rad14 strain, active compounds read high
In short: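 Yeast carrying cln2 and rad14 alterations (cell cycle control and DNA damage repair) were exposed to compounds. Growth inhibition was measured against vehicle-treated controls.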

[11] = NCI Yeast Anticancer Drug Screen. Data for the bub3 strain (AID 167); conditions: S. cerevisiae bub3 mutant strain, active compounds read high
In short: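 Growth of a checkpoint-deficient yeast mutant is measured after compound exposure. Values represent inhibition relative to vehicle.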

[12] = NCI Yeast Anticancer Drug Screen. Data for the wt2 strain (AID 169);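 further: 0% = growth of vehicle-treated yeast cultures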; conditions: S. cerevisiae wt2 strain growth inhibition, active compounds read high
In short: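 Yeast cells were exposed to test compounds, and growth inhibition was measured relative to vehicle-treated controls.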

[13] = NCI Yeast Anticancer Drug Screen. Data for the mlh1 strain (AID 171);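 further: 0% = growth of vehicle-treated control cultures of the same strain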; conditions: S. cerevisiae mlh1 strain growth inhibition, active compounds read high
In short: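 Yeast carrying a defined genetic alteration in DNA damage repair or cell cycle control were exposed to test compounds. Growth inhibition was measured relative to vehicle-treated controls.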

[14] = NCI Yeast Anticancer Drug Screen. Data for the sgs1 strain (AID 173);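 further: 0% = growth of vehicle-only control cultures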; conditions: S. cerevisiae sgs1 mutant, active compounds read high
In short: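 Yeast mutant strains carrying defined defects in DNA damage repair or cell cycle control were exposed to test compounds. Growth inhibition was scored against vehicle-treated controls.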

[15] = NCI Yeast Anticancer Drug Screen. Data for the mlh1 rad18 strain (AID 175); conditions: S. cerevisiae mlh1 rad18 strain growth inhibition, active compounds read high
In short: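 Growth inhibition of the yeast strain was measured after compound exposure and expressed relative to vehicle-treated controls. The strain carries defined defects in DNA damage repair.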

[16] = NCI Yeast Anticancer Drug Screen. Data for the rad18 strain (AID 177); conditions: S. cerevisiae rad18 mutant growth inhibition, active compounds read high
In short: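 Yeast carrying a defined DNA damage repair alteration were exposed to compounds. Growth inhibition was expressed relative to vehicle-treated controls.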

[17] = at 5.0 µM (retest, dose inferred, filed as 0.5)
[18] = at 50.0 µM (retest, dose inferred, filed as 5.0)

Measured: growth inhibition

COC1CC(CC2CCC(C)C(C(C)C(=O)O)O2)OC2(OC(C)(C3CCC(C)(C4OC(C5OC(O)(CO)C(C)CC5C)CC4C)O3)CC2C)C1C (stereo unspecified)
active: [1]; at 33.0 µM 93% | [1]; at 100.0 µM 98% | [2]; at 33.0 µM 93% | [2]; at 100.0 µM 98% | [3]; at 100.0 µM 90% | [4]; at 33.0 µM 91% | [4]; at 100.0 µM 98% | [5]; at 33.0 µM 96% | [5]; [18] 95% | [5]; at 50.0 µM 84.6% | [5]; at 100.0 µM 98% | [6]; at 33.0 µM 90% | [6]; [18] 95% | [6]; at 50.0 µM 90% | [6]; at 100.0 µM 97% | [7]; at 33.0 µM 89% | [7]; at 100.0 µM 96% | [8]; [18] 91% | [8]; at 50.0 µM 89% | [9]; at 33.0 µM 93% | [9]; at 100.0 µM 96% | [10]; [18] 88% | [10]; at 50.0 µM 84% | [11]; at 33.0 µM 84% | [11]; [18] 82% | [11]; at 50.0 µM 86.3% | [11]; at 100.0 µM 97% | [12]; at 100.0 µM 91% | [13]; at 33.0 µM 83% | [13]; at 100.0 µM 97% | [14]; at 33.0 µM 88% | [14]; at 100.0 µM 97% | [15]; [18] 96% | [15]; at 50.0 µM 87.8% | [16]; at 33.0 µM 93% | [16]; at 100.0 µM 97%
inactive: [1]; at 1.2 µM 17% | [1]; at 3.7 µM -3% | [1]; at 11.0 µM 22% | [2]; at 1.2 µM -2% | [2]; at 3.7 µM -9% | [2]; at 11.0 µM 5% | [3]; at 1.2 µM -12% | [3]; at 3.7 µM 0% | [3]; at 11.0 µM -12% | [3]; at 33.0 µM 40% | [4]; at 1.2 µM 14% | [4]; at 3.7 µM -5% | [4]; at 11.0 µM 27% | [5]; at 1.2 µM 24% | [5]; at 3.7 µM 19% | [5]; [17] 36% | [5]; at 11.0 µM 34% | [6]; at 1.2 µM -2% | [6]; at 3.7 µM -7% | [6]; [17] 28% | [6]; at 11.0 µM 12% | [7]; at 1.2 µM 5% | [7]; at 3.7 µM -6% | [7]; at 11.0 µM -4% | [8]; [17] -1% | [9]; at 1.2 µM -46% | [9]; at 3.7 µM -22% | [9]; at 11.0 µM 50% | [10]; [17] 26% | [11]; at 1.2 µM -4% | [11]; at 3.7 µM -4% | [11]; [17] 3% | [11]; at 11.0 µM 25% | [12]; at 1.2 µM -46% | [12]; at 3.7 µM -46% | [12]; at 11.0 µM -18% | [12]; at 33.0 µM 60% | [13]; at 1.2 µM -3% | [13]; at 3.7 µM -15% | [13]; at 11.0 µM 0% | [14]; at 1.2 µM -36% | [14]; at 3.7 µM -22% | [14]; at 11.0 µM -12% | [15]; [17] 30% | [16]; at 1.2 µM -17% | [16]; at 3.7 µM -25% | [16]; at 11.0 µM -11%

CC1CC(Br)C(=O)O1 (stereo unspecified)
active: [1]; at 33.0 µM 89% | [1]; at 100.0 µM 92% | [2]; at 100.0 µM 88% | [3]; at 33.0 µM 88% | [3]; at 100.0 µM 89% | [4]; at 100.0 µM 86% | [5]; at 33.0 µM 74% | [5]; [18] 95% | [5]; at 50.0 µM 86.7% | [5]; at 100.0 µM 89% | [6]; at 33.0 µM 95% | [6]; [18] 98% | [6]; at 50.0 µM 92.2% | [6]; at 100.0 µM 95% | [7]; at 100.0 µM 85% | [8]; [18] 77% | [8]; at 50.0 µM 87.8% | [9]; at 33.0 µM 95% | [9]; at 100.0 µM 96% | [10]; [18] 86% | [10]; at 50.0 µM 84.8% | [11]; at 11.0 µM 74% | [11]; at 33.0 µM 96% | [11]; [18] 98% | [11]; at 50.0 µM 88.5% | [11]; at 100.0 µM 97% | [12]; at 100.0 µM 86% | [13]; at 33.0 µM 79% | [13]; at 100.0 µM 90% | [14]; at 100.0 µM 88% | [15]; [18] 97% | [15]; at 50.0 µM 83.8%
inactive: [1]; at 1.2 µM -27% | [1]; at 3.7 µM -35% | [1]; at 11.0 µM -18% | [2]; at 1.2 µM -48% | [2]; at 3.7 µM -49% | [2]; at 11.0 µM -22% | [2]; at 33.0 µM 67% | [3]; at 1.2 µM 12% | [3]; at 3.7 µM 11% | [3]; at 11.0 µM 34% | [4]; at 1.2 µM -52% | [4]; at 3.7 µM -49% | [4]; at 11.0 µM -24% | [4]; at 33.0 µM 69% | [5]; at 1.2 µM -67% | [5]; at 3.7 µM -55% | [5]; [17] -14% | [5]; at 11.0 µM -34% | [6]; at 1.2 µM -30% | [6]; at 3.7 µM -18% | [6]; [17] 1% | [6]; at 11.0 µM 31% | [7]; at 1.2 µM -49% | [7]; at 3.7 µM -42% | [7]; at 11.0 µM -30% | [7]; at 33.0 µM 58% | [8]; [17] 9% | [9]; at 1.2 µM -44% | [9]; at 3.7 µM -44% | [9]; at 11.0 µM -13% | [10]; [17] 39% | [11]; at 1.2 µM 8% | [11]; at 3.7 µM 22% | [11]; [17] 44% | [12]; at 1.2 µM -52% | [12]; at 3.7 µM -40% | [12]; at 11.0 µM -25% | [12]; at 33.0 µM 30% | [13]; at 1.2 µM -54% | [13]; at 3.7 µM -51% | [13]; at 11.0 µM -18% | [14]; at 1.2 µM -41% | [14]; at 3.7 µM -40% | [14]; at 11.0 µM -31% | [14]; at 33.0 µM 68% | [15]; [17] -9%
